# Source: PubChem BioAssay (National Center for Advancing Translational Sciences (NCATS))
# Hits are enriched below; roughly 11% of the tested compounds scored in any of these assays.
# Sm TGR block: inhibitors of Schistosoma mansoni thioredoxin glutathione reductase | purified TGR, DTNB reduction, TNB absorbance 405 nm | Potency, µM (top dose mostly 114 µM), actives largely listed as inhibitors | AID 485364 | Q962Y6 | hit rate 3% among 360,000; also: nearly all actives have a fitted effect of over 60% in size
#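 TGR 20 nM + NADPH 100 uM (dispensed conc.), cpd preinc 15 min RT; start with NADPH (500 uM addition) then DTNB (15 mM addition). Kinetic TNB absorbance, 405 nm filter. Four-parameter Hill fit across titration.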
# NS1 inh: blocks influenza NS1 protein function. Potency, µM (highest dose often 46.1 µM). hit rate 0.4% among 270,000; calls by dose curve; also: actives are rising curves; nearly all actives have a fitted effect of over 50% in size
#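 In this qHTS, NS1 from influenza A is expressed in budding yeast, where it slows growth. Cells are switched from glucose to 2% galactose medium (pH 6.0, -URA), treated with compound, and growth recovery is read at OD600.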
# AMA1 RON2 block: inhibitors of Plasmodium falciparum AMA1-RON2 interaction; AlphaScreen AMA1-biotinylated RON2 peptide binding; Potency, µM (titrated, usually from 58.2 µM), most hits filed as inhibitors; hit rate 0.2% among 360,000; also: nearly all actives have a fitted effect of over 45% in size
#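 AMA1 (3D7) with his tag at 25 nM final met compounds first, then biotinylated RON2 peptide at 25 nM; detection used donor plus acceptor beads, 10 µg/mL apiece, read by AlphaScreen after 30 min at room temperature.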
# Pf growth 96h: P. falciparum growth inhibition at 96 hour, primary screen for plastid delayed-death inhibitors | AID 504834 | Potency, µM (titrated, usually from 28.7 µM), actives largely listed as inhibitors | hit rate 6.9% among 320,000 | P. falciparum luciferase reporter growth, 96 h
#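 Two-generation exposure (96 h) targets delayed-death phenotype. Reporter parasites carrying integrated firefly luciferase, in red cells at 2% hematocrit and 0.05% parasitemia final, kept at 37 C, 5% CO2; luminescence loss indicates inhibition.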
# Pf growth 48h: inhibits P. falciparum growth in the first generation, 48 h; P. falciparum luciferase growth in erythrocytes, 48 h; Potency, µM (series often up to 28.7 µM), actives largely listed as inhibitors; hit rate 5.9% among 310,000; AID 504832
#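 Here the parasites carry a stable luciferase gene and grow inside erythrocytes in Albumax-based RPMI medium with compound for one erythrocytic cycle. Activity is scored as loss of luminescent signal.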
# A number is an active result; i = inactive; ? = inconclusive; nt = no result given. Unless noted, calls follow the shape of the dose curve; as a rule, active = well fitted curve in the direction sought with a large enough effect; inconclusive = small, poorly fitted or top-dose-only effect, or another doubt; inactive = no such curve, though single readings can be large; an effect the other way counts as inactive or inconclusive.
SMILES,Sm TGR block,NS1 inh,AMA1 RON2 block,Pf growth 96h,Pf growth 48h
O=C(Cn1c(=O)n(CCc2c[nH]c3ccccc23)c(=O)c2cccnc21)Nc1ccccc1F,i,i,i,i,?
Cc1cc(C(C)(C)C)cc(C)c1CCNC(=O)c1c(C)noc1C,i,nt,i,8.3µM,13µM
COc1ccc(CCN2C(=O)CC(NC34CC5CC(CC(C5)C3)C4)C2=O)cc1OC (stereo unspecified),40µM,i,i,i,?
CCN(CC)C(=O)[C@H]1C[C@H](CC(=O)NCCC2=CCCCC2)C(=O)N2CCc3c([nH]c4ccc(Cl)cc34)[C@]12C,nt,nt,i,nt,nt
O=C(COC(=O)C1CCN(S(=O)(=O)c2c(Cl)cccc2Cl)CC1)NCc1ccco1,i,nt,i,i,i
Nc1nc(NCCCN2CCOCC2)nc(Nc2ccc(Cl)cc2)c1[N+](=O)[O-],i,i,i,i,?
Fc1cccc(NC(=S)Nc2cccnc2)c1,17.8µM,i,i,i,i
CC(COc1ccccc1)N(CCCl)Cc1ccccc1 (stereo unspecified),25.1µM,i,i,?,i
CCC(C)NC(=O)C1CCN(C(=O)c2cc3sccc3n2Cc2ccc(Cl)cc2)CC1 (stereo unspecified),i,nt,nt,nt,nt
Cc1nn2c(NCCCN(C)C)c3c(nc2c1-c1ccccc1)CCC3,i,i,i,10µM,nt
CC(=O)Nc1ccc(OC(=O)c2cc3cc(Br)cc(Br)c3oc2=O)cc1,i,i,nt,i,i
CCOC(=O)C1=C(c2ccccc2)Nc2ncnn2C1c1cccc(OC)c1OC (stereo unspecified),i,i,i,1.9µM,?
Clc1ccccc1CN1CCN(/N=C/C=C\c2ccco2)CC1,50.1µM,i,10µM,i,i
O=C1CC(=Nc2ccccc2)NN1c1ccccc1,i,i,i,13.1µM,?
O=C(O)Cc1sc(Nc2ccccc2)nc1-c1ccc(Cl)cc1,45µM,nt,i,i,i
Cc1ccc(-n2c(SCCN)nnc2-c2cccc(C)c2)cc1,i,i,i,?,10µM
CN1C(=O)/C(=C/C=C2/CCCN2C)N(C)C1=S,i,i,?,1.47µM,i
COc1ccccc1C1C(C(N)=O)=C(C)Nc2nc(-c3ccccc3Cl)nn21 (stereo unspecified),i,i,i,?,nt
Cc1ccc(C)c2[nH]c(=O)c(CN(Cc3ccco3)C(=O)Nc3ccccc3)cc12,i,i,i,?,11.7µM
O=[N+]([O-])c1ccc(N2CCN(Cc3ccccc3)CC2)c2c1no[n+]2[O-],nt,nt,22µM,nt,nt
Cc1cc(NC(=O)CCCS(=O)(=O)c2nc(-c3cccs3)cc(C(F)(F)F)n2)no1,13µM,i,i,i,?
CC1CCCCC12NC(=O)N(CC(=O)Nc1ccc(N3CCCCC3)cc1)C2=O (stereo unspecified),i,nt,i,i,i
CCOc1cc(C2CC(=O)NC3=C2C(=O)C(C(=O)OC)C(C)C3)cc(Br)c1O (stereo unspecified),?,i,i,i,1.47µM
CCc1ccc2nc(N(CCCN(C)C)C(=O)c3ccc(C(=O)c4ccccc4)cc3)sc2c1,i,i,?,15µM,?
CC(C)OC(=O)CSc1nnc(C2CCCCC2)n1N,i,i,i,i,i
SMILES,Sm TGR block,NS1 inh,AMA1 RON2 block,Pf growth 96h,Pf growth 48h
C[C@@]12C(=O)N(Cc3ccc(F)cc3)CC(=O)N1[C@H]1c3cc(Cl)ccc3OC[C@@H]1[C@@H]2c1ccccc1,nt,nt,i,nt,nt
Cn1cccc1Cc1nnc(SCC(=O)NC2CCCC2)n1CCc1ccccc1,i,?,i,8.3µM,nt
Cc1cc(S(=O)(=O)NCC2CCCO2)c(C)cc1Br (stereo unspecified),i,i,i,i,i
CCCNC(=O)c1ccccc1N1CCN(CCCCN2C(=O)C3CCCCN3C2=O)CC1 (stereo unspecified),i,i,i,10µM,i
CN(C)Cc1c(C(=O)Nc2ccccc2)[nH]c2ccccc12,i,nt,i,9.3µM,2.9µM
CC(C(=O)NCCC1=CCCCC1)N1C(=O)c2ccccc2C1=O (stereo unspecified),i,i,i,5.86µM,i
CCc1n[n+](CC(=O)c2ccccc2)c(N)s1,i,nt,i,i,i
O=C(N/N=C\c1cc(Br)ccc1O)c1ccc(S(=O)(=O)N2CCCCC2)cc1,i,i,i,i,5.2µM
CCOc1ccc(CCNC(=O)COC(=O)C2CC2)cc1OCC,i,nt,i,i,i
COc1ccc(OC)c(-c2csc(N(CC3CCCO3)C(=O)Cc3ccccc3)n2)c1 (stereo unspecified),i,i,i,1.85µM,?
COc1ccc(N(C(=O)Cn2nnc3ccccc32)C(C(=O)NCc2ccco2)c2ccc(C)o2)cc1 (stereo unspecified),?,i,i,?,?
CCOC(=O)c1csc(N/N=C2\CCCc3ccccc32)n1,i,i,i,?,nt
COC(=O)c1ccccc1NC(=O)Cn1c(CCC(=O)O)ccc1-c1cccs1,50.1µM,i,i,nt,i
CCOC(=O)c1cc(C)n(Cc2cccc(OC)c2OC)c1C,i,i,i,2.3µM,?
CCOC(=O)C1=C(C)OC(N)=C(C#N)C1c1cc(SCC)oc1C (stereo unspecified),45µM,nt,i,i,i
CCNC(=S)N(CCc1c(C)[nH]c2ccc(Cl)cc12)Cc1cccnc1,i,i,i,?,11.7µM
CCOC(=O)c1c(S(=O)(=O)N2CCCC(C(=O)Nc3cccc(C#N)c3)C2)c(C)n(C)c1C (stereo unspecified),i,nt,nt,nt,nt
COc1ccc(CNC(=O)c2ccc3c(c2)CCN3S(=O)(=O)c2ccc(C)cc2)cc1,i,nt,nt,nt,nt
CN(C(=O)c1ccc(NC(=O)Cc2cccc(NC(=O)C3CCCN(C(=O)C4CCCCC4)C3)c2)cc1)C1CCCC1 (stereo unspecified),i,nt,i,?,?
Cc1ccc2c(c1)C(N1CCCC1=O)CC(c1ccco1)N2 (stereo unspecified),10µM,i,i,?,i
CC(C)CSc1oc(-c2ccco2)nc1S(=O)(=O)c1ccc(Br)cc1,i,nt,nt,nt,nt
O=C(NCc1ccco1)C(=O)NCC1OCCN1C(=O)c1ccc(Cl)cc1 (stereo unspecified),18µM,i,i,i,i
COc1ccccc1CNCc1cc(OC)c(OC)cc1OC,i,i,i,nt,i
COc1ccc(Br)cc1CNc1ccc2[nH]c(=O)[nH]c2c1,?,i,i,?,i
C[C@@H]1CN([C@@H](C)CO)C(=O)c2cc(NC(=O)c3ccccc3)ccc2O[C@@H](C)CCCCO[C@@H]1CN(C)Cc1ccc(C(F)(F)F)cc1,nt,nt,i,nt,nt
SMILES,Sm TGR block,NS1 inh,AMA1 RON2 block,Pf growth 96h,Pf growth 48h
CCC1(c2ccccc2)C(=O)N(C(=O)OC(C)(C)C)N1C(=O)OC(C)(C)C (stereo unspecified),i,nt,i,?,13.1µM
Cc1ccsc1/C=N/NC(=O)c1nnn(-c2nonc2N)c1-c1ccc2c(c1)OCO2,i,i,i,0.13µM,3.3µM
Cc1ccc(C(=O)NCC(=O)NC2CCCCCC2)cc1,i,i,i,?,i
COc1cc(OC)cc(C(=O)NC(=S)Nc2cccnc2)c1,?,i,i,i,i
CC(C)(C)c1ccc(C(=O)c2c[nH]c(C(=O)NCCCn3ccnc3)c2)cc1,i,i,i,7.4µM,12µM
O=C(/C=C/c1ccccc1)NC(=S)Nc1ccc(CN2CCOCC2)cc1,i,i,i,i,i
COc1ccc(S(=O)(=O)N2CCC3(CC2)OCCN3S(=O)(=O)c2ccc(C)cc2)cc1OC,i,nt,i,i,i
